Usually AC50 stands for the concentration at which the activity in the assay is half-maximal.

Calls of active or inactive are those of the source. Rule for the calls: active = hit-call score of the fitted dose curve at least 0.9, where 1 is the maximum; inactive = score below 0.9.

Read-out in the assay: Glutamate-cysteine ligase catalytic (GCLC), GCLC (gene 2729)
As to the kind of experiment: LTEA_HepaRG_GCLC: Life Technologies and Expression Analysis (LTEA) Assay for Glutamate-cysteine ligase catalytic (GCLC) using HepaRG (AID 2283498). To be noted: mRNA level, 48 h; actives raise or lower the signal. Here is the method:
LTEA_HepaRG is a cell based, multiplexed-readout assay that uses HepaRG, a human liver cell line, with measurements taken at 48 hours after chemical dosing on a 96-well plate.LTEA_HepaRG_GCLC is one of 102 assay component(s) measured in the LTEA HepaRG cell culture assay. It is a marker of Oxidative Stress.Data from the assay component LTEA_HepaRG_GCLC was analyzed into 1 endpoint. This assay endpoint, LTEA_HepaRG_GCLC, was analyzed with bidirectional fitting relative to DMSO as the negative control and baseline of activity. Using a type of inducible reporter, measures of mRNA induction for gain or loss-of-signal activity can be used to understand regulation of transcription factor activity. To generalize the intended target to other relatable targets, this assay endpoint is annotated to the ligase intended target family, where the subfamily is C-N ligase.
A total of 1060 chemcials from the ToxCast library were tested in eight-point concentration-response experiments. Cell culture and cytotoxicity assays were conducted at Thermo Fisher Scientific's Custom Services facility (Madison, WI). A single lot of human HepaRG cells (Thermo Fisher Scientific, Frederick, MD) was used for the cell culture experiments. 96-well format collagen type I coated plates of human HepaRG cells were prepared using established methods. Briefly, cryopreserved HepaRG cells were thawed, plated at a density of approximately 100,000 cells/well in HepaRG Thaw, Plate, and General Purpose media (HPRG770, Thermo Fisher Scientific), and incubated for 48 hours. 0.5% DMSO was selected as vehicle control to balance the requisite need of DMSO in HepaRG cultures to maintain differentiation (for example, baseline metabolism, proportions of hepatocytes vs. cholangiocytes), while enabling further hepatic receptor pathway activation (for example, PXR and CAR) in response to chemical exposure. 48 hours after plating, the culture medium was replaced with HepaRG Serum-Free Incudtion Media. Cells were exposed to each test chemical in duplicate and maintained in CO2 incubators for another 48 hours. Chemical plates were thawed to room temperature and 200x concentrations of treatment groups were prepared. 8-point conentration-reponse curves were made with the highest exposure at 100 uM, followed by half-log dilutions, all in 0.5% DMSO. Each test plate contained variouse controls, induction positive controls (1mM phenobarbital), cytotoxicity positive controls ([…] aflatoxin B1), vehicle controls (0.5% DMSO), and total lysis controls (0.5% DMSO). Cell morphology images were taken using an Essen IncuCyte FLR automated microscope, with six 96-well plates imaged in about 24 minutes. Images were captured and exported and JPEG files. Spent culture media was transfered to black-well plates for the LDH assay, and remaining media was sorted at -80 C for later use. Cells were treated with RLT buffer and frozen until shipped for gene expression analysis. Total RNA was isolated from the cell suspension in 75 uL of Buffer RLT (Qiagen, Germantown, MD 20874) by Quintiles/Expression Analysis (Durham, NC) using a custom isolation procedure. Total RNA from each plate well was transferred to a preamplification plate. Fluidigm's 96.96 Dynamic ArrayTM (Fluidigm, Amsterdam, the Netherlands) technology was used for gene expression analyses by quantitative reverse transcription polymerase chain reaction (qRT-PCR, performed by Quintiles/Expression Analysis, Durham, NC)89. Standard TaqManTM Assays (Applied Biosystems/ThermoFisher Scientific, Foster City, CA) were used to assess the expression of 93 genes selected based on their selectivity and sensitivity to important hepatic receptors known to be modulated by environmental chemicals; importance in human hepatocyte functionality; and hepatotoxicity. […]
In the case of `CC[C@H](C)C(=O)O[C@H]1C[C@@H](C)C=C2C=C[C@H](C)[C@H](CC[C@@H]3C[C@@H](O)CC(=O)O3)[C@H]21`, the call was inactive.
As to `COc1ccc(-n2nc(C(F)F)cc2-c2ccc(S(C)=O)cc2)cc1` (stereo not given), the outcome was inactive.
For the molecule `Nc1ccc(Nc2ccccc2)cc1`, the result was inactive.
Consider `Nc1nc2ncc(CNc3ccc(C(=O)N[C@@H](CCC(=O)O)C(=O)O)cc3)nc2c(=O)[nH]1`, for which the result was inactive.
For the molecule `O=C(O)CC(O)C(=O)O` (stereo not given), the molecule was called inactive.
On to `CC(C)=CCCC(C)CCO` (stereo not given), for which the molecule was classed as inactive.
`Cn1c(=O)cc(Oc2ccc(F)cc2F)c2cnc(NCC(C)(C)O)nc21`: the result was inactive.
Same read-out and setting: then `CCCC(=O)OCC`, with “inactive”; and `O=C(O)CCN(C1(C(=O)NO)CCCC1)S(=O)(=O)c1ccc(Oc2ccc(F)cc2)cc1`, with “inactive”; and `CCOC(=O)COc1ccc2c(c1)CC(NCC(O)c1cccc(Cl)c1)CC2` (stereo not given), with “inactive”.
As to `CC(=O)OC[C@H]1O[C@@](COC(C)=O)(O[C@H]2O[C@H](COC(C)=O)[C@@H](OC(C)=O)[C@H](OC(C)=O)[C@H]2OC(C)=O)[C@@H](OC(C)=O)[C@@H]1OC(C)=O`, the molecule was called inactive.
On to `O=c1n(CC2CO2)c(=O)n(CC2CO2)c(=O)n1CC1CO1` (stereo not given), for which the result was inactive.
Consider `CCCCCCCCO`, for which the result was inactive.
On to `CCOCCOCCOCCO`, for which the call was inactive.
Turning to `CCn1nc(Cc2ccccc2)cc1C1CCN(C[C@H]2C[C@H](N(C)[C@@H](C(=O)O)C(C)C)C[C@@H]2c2cccc(F)c2)CC1`, the molecule was called inactive.
Regarding `COC(=O)c1ccccc1O`, the molecule was classed as inactive.
Turning to `Cn1c(=O)c2c(ncn2C)n(C)c1=O`, the result was inactive.
Take `Cc1ccc(N)cc1O`: the molecule was called inactive.
On the same count and under the same terms, to `CNCc1ccc(NC(=O)c2c[nH]c3c2C(=O)CCC3)cc1` belongs “inactive”.
Consider `Fc1ccccc1[C@@H](F)COC1CCC(Nc2ncnc3[nH]ncc23)CC1` (stereo not given in full), for which the AC50 is 50 µM (active).
Take `COC(=O)CC(=O)OC`: the result was inactive.
On to `CCOc1cccc(-n2cc(C(=O)N3CCN(c4cc(C(=O)O)c5ccccc5c4)CC3)nc2-c2ccc(C)cc2)c1`, for which the half-maximal activity concentration (AC50) was 79.2 µM (active).
On to `COc1cccc(-c2ccc(/C=C\CN3CCCCCC3)cc2Cl)c1`, for which the outcome was inactive.
Consider `O=C(O)c1cccc(N(Cc2cccnc2)c2ccc(OC(F)F)c(OC(F)F)c2)c1`, for which the outcome was inactive.
Still for that read-out and setting: to `CC(C)=CCC/C(C)=C/CO` belongs “inactive”; to `O=C(OC[C@H]1O[C@@H](OC(=O)c2cc(O)c(O)c(OC(=O)c3cc(O)c(O)c(O)c3)c2)[C@H](OC(=O)c2cc(O)c(O)c(OC(=O)c3cc(O)c(O)c(O)c3)c2)[C@@H](OC(=O)c2cc(O)c(O)c(OC(=O)c3cc(O)c(O)c(O)c3)c2)[C@@H]1OC(=O)c1cc(O)c(O)c(OC(=O)c2cc(O)c(O)c(O)c2)c1)c1cc(O)c(O)c(OC(=O)c2cc(O)c(O)c(O)c2)c1`, “inactive”; to `CC(O)CN(CCN(CC(C)O)CC(C)O)CC(C)O` (stereo not given), “inactive”.
Take `On1ccccc1=S`: the result was inactive.
Regarding `CC(C)(O)c1coc(S(=O)(=O)NC(=O)Nc2c3c(cc4c2CCC4)CCC3)c1`, the molecule was called inactive.
Regarding `COc1ccc2sc(C(=O)Nc3nnn[nH]3)c(OC(C)C)c2c1`, the molecule was classed as inactive.
Regarding `O=C1OC(=O)C2C3C=CC(C3)C12` (stereo not given), the molecule was called inactive.
Turning to `CCN(C(=O)c1cc(C)cc(OC[C@H](C)Nc2ccncc2)c1)C(C)C`, the result was inactive.
For `CCC(C)(C)C(=O)O[C@H]1C[C@@H](C)C=C2C=C[C@H](C)[C@H](CC[C@@H]3C[C@@H](O)CC(=O)O3)[C@H]21`, the outcome was inactive.
For `CCCCCCc1ccc(O)cc1O`, the result was inactive.
As to `COCCOc1cc2cc(C(=O)NC3CCN(C(C)C)CC3)n(CC(=O)Nc3ccc(Cl)cn3)c2cn1`, the result was inactive.
Still for that read-out and setting: then `CC(C)c1cccc(C(C)C)c1N1C(=O)c2ccc(O)cc2C1=O`, with “inactive”; and `COC(=O)c1c(Cl)c(Cl)c(C(=O)OC)c(Cl)c1Cl`, with “inactive”; and `CC[C@H]1OC(=O)[C@H](C)[C@@H](O[C@H]2C[C@@](C)(OC)[C@@H](O)[C@H](C)O2)[C@H](C)[C@@H](O[C@@H]2O[C@H](C)C[C@H](N(C)C)[C@H]2O)[C@](C)(O)C[C@@H](C)C(=O)[C@H](C)[C@@H](O)[C@]1(C)O`, with “inactive”.
As for `C1=CCCC=CCCC=CCC1`, the call was inactive.
In the case of `CN(C)c1ccc(Cc2ccc(N(C)C)cc2)cc1`, the molecule was classed as inactive.
